# Reference: the supplement of paper PMC10849652
# Of roughly 7,900 targets only a part is listed; those with a hit were picked by preference. About 0.6% of all pairs of compound and target were hits.
# Compound: CN1CCN(CCOc2cc(OC3CCOCC3)c3c(Nc4c(Cl)ccc5c4OCO5)ncnc3c2)CC1 [saracatinib]
# Assay: log2 fold change, soluble protein after heating vs DMSO (PISA); higher = thermal stabilisation; K562 cells, 10 uM, 30 min; active = over 0.2 and 3.5 SD of the protein, either way, in both replicates (recomputed)
# Procedure, shortened: (§1)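 K562 cells (2×10^6 cells/mL) were treated with 10 μM compound for 30 min, and aliquots were heated for 3 min over 48°C-58°C. Pooled aliquots were extracted in PBS with 0.5% NP-40 at 4°C, and the supernatant after 21,000xg for 90 min was measured by TMTpro 16plex LC-MS/MS with channel sums equalised. Reported thermal stability, relative to control samples and from duplicates, is a log2 fold change.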
# Sequence of UniProt Q96DI7 (Q96DI7 whole entry, looked up): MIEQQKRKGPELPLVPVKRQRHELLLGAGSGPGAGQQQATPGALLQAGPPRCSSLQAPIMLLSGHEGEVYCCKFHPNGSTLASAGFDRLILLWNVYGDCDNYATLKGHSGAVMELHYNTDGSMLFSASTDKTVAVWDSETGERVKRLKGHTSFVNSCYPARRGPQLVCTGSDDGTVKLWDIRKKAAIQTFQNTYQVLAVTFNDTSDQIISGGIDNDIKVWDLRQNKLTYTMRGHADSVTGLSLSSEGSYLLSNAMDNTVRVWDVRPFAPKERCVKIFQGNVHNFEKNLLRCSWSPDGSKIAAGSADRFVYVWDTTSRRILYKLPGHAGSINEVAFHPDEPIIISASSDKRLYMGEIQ
# Sequence of UniProt Q8N0X7 (Q8N0X7 whole entry, looked up): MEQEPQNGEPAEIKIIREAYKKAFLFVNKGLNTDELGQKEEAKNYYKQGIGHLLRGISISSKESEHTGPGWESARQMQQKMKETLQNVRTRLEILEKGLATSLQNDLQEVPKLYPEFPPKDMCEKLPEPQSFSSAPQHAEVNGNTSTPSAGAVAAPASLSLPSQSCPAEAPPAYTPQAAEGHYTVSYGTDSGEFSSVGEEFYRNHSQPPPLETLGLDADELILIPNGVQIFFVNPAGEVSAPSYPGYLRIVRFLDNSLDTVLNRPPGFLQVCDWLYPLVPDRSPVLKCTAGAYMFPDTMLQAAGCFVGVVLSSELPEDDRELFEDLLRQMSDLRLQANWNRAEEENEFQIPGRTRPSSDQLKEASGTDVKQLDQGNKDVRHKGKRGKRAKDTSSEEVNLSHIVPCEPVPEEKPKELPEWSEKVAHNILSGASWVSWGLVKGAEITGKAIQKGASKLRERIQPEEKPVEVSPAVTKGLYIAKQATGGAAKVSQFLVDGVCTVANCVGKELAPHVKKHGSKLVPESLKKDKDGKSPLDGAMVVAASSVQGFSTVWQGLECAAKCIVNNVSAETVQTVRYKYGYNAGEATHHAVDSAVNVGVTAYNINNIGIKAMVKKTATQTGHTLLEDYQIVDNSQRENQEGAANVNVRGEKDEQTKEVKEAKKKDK
# Sequence of UniProt Q93075 (Q93075 whole entry, looked up): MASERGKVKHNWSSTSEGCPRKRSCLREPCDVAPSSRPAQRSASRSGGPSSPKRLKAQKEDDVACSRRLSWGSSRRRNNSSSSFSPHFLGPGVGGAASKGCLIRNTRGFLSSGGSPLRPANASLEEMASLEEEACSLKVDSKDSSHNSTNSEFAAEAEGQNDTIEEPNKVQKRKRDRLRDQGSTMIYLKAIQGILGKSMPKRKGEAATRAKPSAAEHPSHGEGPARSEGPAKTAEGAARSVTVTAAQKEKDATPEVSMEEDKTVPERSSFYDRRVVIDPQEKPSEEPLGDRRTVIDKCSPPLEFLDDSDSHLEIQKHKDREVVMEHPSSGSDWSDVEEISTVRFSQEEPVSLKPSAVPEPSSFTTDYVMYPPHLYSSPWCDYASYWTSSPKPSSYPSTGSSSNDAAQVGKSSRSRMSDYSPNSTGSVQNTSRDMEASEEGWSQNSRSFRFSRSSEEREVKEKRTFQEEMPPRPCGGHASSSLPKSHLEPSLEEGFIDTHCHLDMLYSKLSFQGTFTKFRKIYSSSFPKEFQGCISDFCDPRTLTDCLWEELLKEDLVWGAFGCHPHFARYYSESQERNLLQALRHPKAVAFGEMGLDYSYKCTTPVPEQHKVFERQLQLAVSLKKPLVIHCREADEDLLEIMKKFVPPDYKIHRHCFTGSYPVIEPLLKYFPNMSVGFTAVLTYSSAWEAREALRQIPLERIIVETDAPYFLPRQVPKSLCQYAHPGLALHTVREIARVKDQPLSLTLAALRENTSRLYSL
# Sequence of UniProt Q9NS93 (Q9NS93 whole entry, looked up): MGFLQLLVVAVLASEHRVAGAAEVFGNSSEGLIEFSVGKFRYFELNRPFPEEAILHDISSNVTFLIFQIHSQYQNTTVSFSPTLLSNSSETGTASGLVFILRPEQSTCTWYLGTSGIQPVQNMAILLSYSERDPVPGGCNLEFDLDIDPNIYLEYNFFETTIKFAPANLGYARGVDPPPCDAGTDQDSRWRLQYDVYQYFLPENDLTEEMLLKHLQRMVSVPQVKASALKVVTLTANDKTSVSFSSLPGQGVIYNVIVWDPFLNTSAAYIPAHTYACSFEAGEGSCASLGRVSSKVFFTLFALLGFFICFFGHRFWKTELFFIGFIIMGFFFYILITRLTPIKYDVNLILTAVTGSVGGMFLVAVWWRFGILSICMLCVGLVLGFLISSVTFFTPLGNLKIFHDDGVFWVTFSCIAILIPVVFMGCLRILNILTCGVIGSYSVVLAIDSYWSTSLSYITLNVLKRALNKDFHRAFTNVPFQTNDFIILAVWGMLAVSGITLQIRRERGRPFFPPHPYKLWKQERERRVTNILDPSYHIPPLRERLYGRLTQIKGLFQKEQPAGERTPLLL
# Sequence of UniProt Q13247 (Q13247 whole entry, looked up): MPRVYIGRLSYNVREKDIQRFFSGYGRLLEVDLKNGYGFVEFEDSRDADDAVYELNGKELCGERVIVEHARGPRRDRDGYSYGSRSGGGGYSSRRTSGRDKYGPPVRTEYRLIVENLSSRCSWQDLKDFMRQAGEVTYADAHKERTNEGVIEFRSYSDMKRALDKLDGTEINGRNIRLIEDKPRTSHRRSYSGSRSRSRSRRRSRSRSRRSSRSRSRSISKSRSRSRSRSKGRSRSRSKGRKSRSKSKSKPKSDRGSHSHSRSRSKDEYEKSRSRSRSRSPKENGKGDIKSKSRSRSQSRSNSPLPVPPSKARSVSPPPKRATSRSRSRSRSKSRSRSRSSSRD
# Sequence of UniProt O15400 (O15400 whole entry, looked up): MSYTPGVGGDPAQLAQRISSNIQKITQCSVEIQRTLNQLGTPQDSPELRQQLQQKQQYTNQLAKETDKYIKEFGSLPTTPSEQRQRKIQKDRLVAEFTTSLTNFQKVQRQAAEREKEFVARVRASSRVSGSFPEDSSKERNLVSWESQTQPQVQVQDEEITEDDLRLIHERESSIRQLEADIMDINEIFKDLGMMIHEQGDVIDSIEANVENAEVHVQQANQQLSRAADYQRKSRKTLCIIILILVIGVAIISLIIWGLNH
# Sequence of UniProt Q13596 (Q13596 whole entry, looked up): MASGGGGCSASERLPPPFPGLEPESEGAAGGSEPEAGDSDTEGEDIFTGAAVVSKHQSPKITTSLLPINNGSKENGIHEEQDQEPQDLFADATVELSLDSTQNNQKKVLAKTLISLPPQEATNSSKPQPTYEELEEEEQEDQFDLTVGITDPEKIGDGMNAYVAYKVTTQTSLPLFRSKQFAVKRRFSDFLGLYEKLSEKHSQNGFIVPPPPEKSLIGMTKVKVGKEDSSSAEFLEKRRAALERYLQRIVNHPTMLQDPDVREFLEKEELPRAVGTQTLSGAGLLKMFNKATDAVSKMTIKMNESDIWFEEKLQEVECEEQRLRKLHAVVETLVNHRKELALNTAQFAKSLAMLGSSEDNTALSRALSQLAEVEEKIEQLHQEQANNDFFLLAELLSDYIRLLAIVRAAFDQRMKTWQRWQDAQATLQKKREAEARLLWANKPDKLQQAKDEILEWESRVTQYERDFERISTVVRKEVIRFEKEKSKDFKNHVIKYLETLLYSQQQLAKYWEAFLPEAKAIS
# Sequence of UniProt Q8IWA5 (Q8IWA5 whole entry, looked up): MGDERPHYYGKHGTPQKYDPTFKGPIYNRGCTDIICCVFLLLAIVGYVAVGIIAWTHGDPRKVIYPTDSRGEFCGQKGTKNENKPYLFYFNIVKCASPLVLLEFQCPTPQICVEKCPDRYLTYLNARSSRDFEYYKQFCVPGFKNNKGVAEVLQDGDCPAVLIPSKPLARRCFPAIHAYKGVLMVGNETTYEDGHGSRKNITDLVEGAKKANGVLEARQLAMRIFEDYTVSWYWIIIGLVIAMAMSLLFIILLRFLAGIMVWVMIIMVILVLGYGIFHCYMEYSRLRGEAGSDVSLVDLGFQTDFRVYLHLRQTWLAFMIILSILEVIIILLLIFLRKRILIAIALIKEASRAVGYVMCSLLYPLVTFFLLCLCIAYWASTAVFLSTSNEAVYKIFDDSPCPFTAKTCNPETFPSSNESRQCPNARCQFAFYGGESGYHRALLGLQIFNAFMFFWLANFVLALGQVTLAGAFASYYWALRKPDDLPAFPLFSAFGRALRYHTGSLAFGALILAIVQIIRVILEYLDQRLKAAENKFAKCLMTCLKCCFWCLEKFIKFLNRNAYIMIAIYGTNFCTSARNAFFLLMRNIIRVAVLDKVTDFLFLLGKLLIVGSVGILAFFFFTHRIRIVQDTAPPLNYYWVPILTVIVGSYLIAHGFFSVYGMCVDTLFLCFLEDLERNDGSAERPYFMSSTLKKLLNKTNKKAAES
# Sequence of UniProt Q9Y5J6 (Q9Y5J6 whole entry, looked up): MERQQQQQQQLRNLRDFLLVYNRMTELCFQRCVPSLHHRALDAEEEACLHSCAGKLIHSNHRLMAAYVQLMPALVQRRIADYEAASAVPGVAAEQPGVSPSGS
# Sequence of UniProt Q9P016 (Q9P016 whole entry, looked up): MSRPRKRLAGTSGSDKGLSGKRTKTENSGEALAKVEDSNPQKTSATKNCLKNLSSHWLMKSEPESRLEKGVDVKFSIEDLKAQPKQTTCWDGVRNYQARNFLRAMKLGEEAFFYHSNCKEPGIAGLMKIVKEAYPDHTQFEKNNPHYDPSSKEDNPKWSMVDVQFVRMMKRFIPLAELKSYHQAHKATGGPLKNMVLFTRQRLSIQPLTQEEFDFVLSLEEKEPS
# Sequence of UniProt Q15005 (Q15005 whole entry, looked up): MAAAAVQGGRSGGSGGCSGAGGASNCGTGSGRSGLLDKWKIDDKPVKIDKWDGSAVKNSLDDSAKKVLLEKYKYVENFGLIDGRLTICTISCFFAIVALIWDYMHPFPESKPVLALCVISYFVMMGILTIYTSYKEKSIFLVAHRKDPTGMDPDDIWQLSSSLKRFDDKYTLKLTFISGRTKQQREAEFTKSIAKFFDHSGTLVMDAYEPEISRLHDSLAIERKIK
# Sequence of UniProt Q9H4I9 (Q9H4I9 whole entry, looked up): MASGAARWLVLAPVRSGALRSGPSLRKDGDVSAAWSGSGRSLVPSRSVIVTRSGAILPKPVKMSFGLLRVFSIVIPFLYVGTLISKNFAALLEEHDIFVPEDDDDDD
# Sequence of UniProt Q8N5G0 (Q8N5G0 whole entry, looked up): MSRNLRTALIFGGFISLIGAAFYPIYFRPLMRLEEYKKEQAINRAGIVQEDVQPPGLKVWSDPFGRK
row,Target,log2 fold change
1,SLC44A2 isoform 2 (UniProt Q8IWA5),0.104 (inactive)
2,STK38L (UniProt Q9Y2H1),0.103 (inactive)
3,SLC35F6 (UniProt Q8N357),0.182 (inactive)
4,SLC27A1 (UniProt Q6PCB7),-0.007 (inactive)
5,SRSF6 (UniProt Q13247),0.032 (inactive)
6,TATDN2 (UniProt Q93075),-0.017 (inactive)
7,TENT5C (UniProt Q5VWP2),-0.127 (inactive)
8,TMBIM1 (UniProt Q969X1),-0.147 (inactive)
9,SNRNP40 (UniProt Q96DI7),0.068 (inactive)
10,SPART (UniProt Q8N0X7),-0.03 (inactive)
11,SRSF4 (UniProt Q08170),-0.065 (inactive)
12,SMDT1 (UniProt Q9H4I9),0.092 (inactive)
13,SNX1 (UniProt Q13596),0.006 (inactive)
14,THADA (UniProt Q6YHU6),0 (inactive)
15,SMARCB1 (UniProt Q12824),-0.09 (inactive)
16,TACC2 (UniProt O95359),-0.003 (inactive)
17,SRFBP1 (UniProt Q8NEF9),0.038 (inactive)
18,SYNE1 (UniProt Q8NF91),-0.054 (inactive)
19,STARD3 (UniProt Q14849),-0.043 (inactive)

row,Target,log2 fold change
1,SNX15 (UniProt Q9NRS6),-0.039 (inactive)
2,SRCAP (UniProt Q6ZRS2),0.032 (inactive)
3,THYN1 (UniProt Q9P016),-0.062 (inactive)
4,SURF2 (UniProt Q15527),0.034 (inactive)
5,TANGO6 (UniProt Q9C0B7),-0.09 (inactive)
6,SPCS2 (UniProt Q15005),-0.029 (inactive)
7,STAM2 (UniProt O75886),-0.093 (inactive)
8,SP100 isoform 4 (UniProt P23497),0.058 (inactive)
9,TM7SF3 (UniProt Q9NS93),0.072 (inactive)
10,TIMM10B (UniProt Q9Y5J6),-0.046 (inactive)
11,TLK1 (UniProt Q9UKI8),0.022 (inactive)
12,SLC30A7 (UniProt Q8NEW0),0.077 (inactive)
13,TAF6L (UniProt Q9Y6J9),0.148 (inactive)
14,SLC35B1 isoform 2 (UniProt P78383),0.036 (inactive)
15,STX7 (UniProt O15400),0.063 (inactive)
16,TARS2 (UniProt Q9BW92),-0.004 (inactive)
17,SUPT5H (UniProt O00267),-0.01 (inactive)
18,SMIM20 isoform 2 (UniProt Q8N5G0),0 (inactive)
19,TANK (UniProt Q92844),0.118 (inactive)

# Compound: CN1CCN(c2nc(C3=C(c4c[nH]c5ccccc45)C(=O)NC3=O)c3ccccc3n2)CC1 [sotrastaurin]
# Assay: as above
# Procedure, shortened: as §1
row,Target,log2 fold change
1,SLC44A2 isoform 2 (UniProt Q8IWA5),0.056 (inactive)
2,STK38L (UniProt Q9Y2H1),0.035 (inactive)
3,SLC35F6 (UniProt Q8N357),-0.071 (inactive)
4,SLC27A1 (UniProt Q6PCB7),0.013 (inactive)
5,SRSF6 (UniProt Q13247),0.031 (inactive)
6,TATDN2 (UniProt Q93075),0.111 (inactive)
7,TENT5C (UniProt Q5VWP2),0.035 (inactive)
8,TMBIM1 (UniProt Q969X1),0.012 (inactive)
9,SNRNP40 (UniProt Q96DI7),-0.01 (inactive)
10,SPART (UniProt Q8N0X7),-0.011 (inactive)
11,SRSF4 (UniProt Q08170),0.028 (inactive)
12,SMDT1 (UniProt Q9H4I9),-0.077 (inactive)
13,SNX1 (UniProt Q13596),-0.006 (inactive)
14,THADA (UniProt Q6YHU6),-0.104 (inactive)
15,SMARCB1 (UniProt Q12824),-0.192 (inactive)
16,TACC2 (UniProt O95359),0.115 (inactive)
17,SRFBP1 (UniProt Q8NEF9),-0.01 (inactive)
18,SYNE1 (UniProt Q8NF91),-0.086 (inactive)
19,STARD3 (UniProt Q14849),-0.028 (inactive)

row,Target,log2 fold change
1,SNX15 (UniProt Q9NRS6),-0.048 (inactive)
2,SRCAP (UniProt Q6ZRS2),-0.045 (inactive)
3,THYN1 (UniProt Q9P016),-0.022 (inactive)
4,SURF2 (UniProt Q15527),-0.02 (inactive)
5,TANGO6 (UniProt Q9C0B7),-0.135 (inactive)
6,SPCS2 (UniProt Q15005),-0.054 (inactive)
7,STAM2 (UniProt O75886),-0.011 (inactive)
8,SP100 isoform 4 (UniProt P23497),-0.003 (inactive)
9,TM7SF3 (UniProt Q9NS93),0.035 (inactive)
10,TIMM10B (UniProt Q9Y5J6),0.074 (inactive)
11,TLK1 (UniProt Q9UKI8),-0.011 (inactive)
12,SLC30A7 (UniProt Q8NEW0),0.101 (inactive)
13,TAF6L (UniProt Q9Y6J9),-0.2 (inactive)
14,SLC35B1 isoform 2 (UniProt P78383),-0.03 (inactive)
15,STX7 (UniProt O15400),0.026 (inactive)
16,TARS2 (UniProt Q9BW92),-0.049 (inactive)
17,SUPT5H (UniProt O00267),-0.021 (inactive)
18,SMIM20 isoform 2 (UniProt Q8N5G0),0.056 (inactive)
19,TANK (UniProt Q92844),0.033 (inactive)
